Bioassay records from PubChem.
Only a selection was taken, and hits are over-represented in it overall.
ClpP mod = qHTS Assay for Activators of ClpP; Potency, µM (series often up to 57.5 µM), for inactives: at the top dose activity change, negative = active; purified B. subtilis ClpP, FRET peptide cleavage, 20 min; actives 1.9% (n = 340,000); ATP-dependent Clp protease proteolytic subunit (Bacillus subtilis (strain 168)), P80244; active means well fitted falling curve with a large enough effect; inconclusive means small, poorly fitted or top-dose-only effect; inactive means no such curve, though single readings can be large or run the other way; further: potency means the concentration at half of the fitted maximal effect; the source files actives as falling curves though it sought activators and does not explain the sign; nearly all actives have a fitted effect of over 65% in size
Target sequence (P80244 whole entry, looked up): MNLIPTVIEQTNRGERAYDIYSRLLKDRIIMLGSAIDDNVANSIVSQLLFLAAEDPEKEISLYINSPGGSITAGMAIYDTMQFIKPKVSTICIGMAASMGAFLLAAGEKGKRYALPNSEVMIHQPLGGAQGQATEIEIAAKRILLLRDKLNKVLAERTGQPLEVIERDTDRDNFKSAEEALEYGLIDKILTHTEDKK
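FRET quenching reversal measured ClpP activation: 10 microg/mL B. subtilis ClpP at pH 8 with the FRET-FV decapeptide, read at 430 nm after 320 nm excitation. The 20-min minus 0-min signal was scaled between DMSO/no-enzyme wells and ADEP (5.8 microM final).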
LDHA block = LDHA (human) enzyme inhibition; AID 1347041; purified LDHA, NADH/diaphorase-resazurin fluorescence; stronger effect = lower value; actives 0.15% (n = 480,000); activity change, % (values are at about 110 or 230 µM); in the data active means activity change below about -30%; inconclusive means mostly about -25% to -30%;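 further: plate controls were DMSO wells for no effect and wells without enzyme for full effect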
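LDH5 2 nM; NADH 0.06 mM, pyruvate 0.2 mM; 200 mM Tris pH 7.4, EDTA, Tween-20; 5 min RT. Detection: diaphorase 0.133 mg/mL + resazurin 37 µM, fluorescence ex540/em590 at 0 and 20 min; normalized to enzyme-free and DMSO wells.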
Mito fusion yeast = mitochondrial division inhibition or fusion activation | S. cerevisiae fusion-defective mutant growth rescue, CellTiterGlo 48 h | Potency, µM (highest dose often 46.1 µM), for inactives: at the top dose growth rescue (activation), most hits filed as activators | actives 0.23% (n = 320,000); further: potency means the concentration at half of the fitted maximal effect; % of control where 0% means no effect; nearly all actives have a fitted effect of over 45% in size
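Growth-rescue viability read-out: after 48 h at the non-permissive 37C in glycerol/ethanol YPEG, yeast mitochondrial fusion mutants are measured by CellTiterGlo luminescence; compounds (23 nl pinned per well) restoring growth score as division inhibitors or fusion activators.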
IDH1 R132H inh = inhibitors of human mutant IDH1 R132H; O75874; IDH1-R132H enzyme, NADPH consumption, diaphorase/resazurin fluorescence; Potency, µM (series often up to 76.6 µM), inactives show top-dose activity change, negative = inhibition, hits mostly inhibitors; actives 0.093% (n = 390,000); AID 602179; further: potency means the concentration at half of the fitted maximal effect; on the % scale 0 is the no-effect control and ±100 the full control effect; nearly all actives have a fitted effect of over 65% in size
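IDH1-R132H (0.5 ug/mL dispensed) in pH 7.5 Tris buffer was preincubated 30 min with compound, then given a substrate mix of 0.016 mM NADPH and 2 mM alpha-KG for 80 min at room temperature; remaining NADPH was read by diaphorase/resazurin fluorescence.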
RGS4 inh = blocks human RGS4-accelerated GTP hydrolysis; P49798; Transcreener GDP fluorescence polarization, RGS4-accelerated GTP hydrolysis; Potency, µM (titrated, usually from 114 µM), inactives show at the top dose activity change, negative = inhibition, usual class: inhibitors; actives 0.039% (n = 390,000); AID 504845; further: potency means the concentration at half of the fitted maximal effect; on the % scale 0 is the no-effect control and ±100 the full control effect; nearly all actives have a fitted effect of over 75% in size
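MLSMR compounds (23 nl, pin-transferred) preincubated 10 min at room temperature with a 500nM (2x) first reagent, then RGS4 at 900nM (2x) plus Transcreener GDP mix added; fluorescence polarization (620/688 nm) read before and after 90 min at 30 °C.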
S-ASM inh = blocks human secretory acid sphingomyelinase; P17405; actives 0.006% (n = 340,000); Potency, µM (series often up to 57.5 µM), for the others: at the highest dose activity change, negative = inhibition, most hits filed as inhibitors; placental ASM, HMU-PC fluorogenic substrate, 60 min; further: potency means the concentration at half of the fitted maximal effect
Target sequence (P17405 47-631 limits assumed): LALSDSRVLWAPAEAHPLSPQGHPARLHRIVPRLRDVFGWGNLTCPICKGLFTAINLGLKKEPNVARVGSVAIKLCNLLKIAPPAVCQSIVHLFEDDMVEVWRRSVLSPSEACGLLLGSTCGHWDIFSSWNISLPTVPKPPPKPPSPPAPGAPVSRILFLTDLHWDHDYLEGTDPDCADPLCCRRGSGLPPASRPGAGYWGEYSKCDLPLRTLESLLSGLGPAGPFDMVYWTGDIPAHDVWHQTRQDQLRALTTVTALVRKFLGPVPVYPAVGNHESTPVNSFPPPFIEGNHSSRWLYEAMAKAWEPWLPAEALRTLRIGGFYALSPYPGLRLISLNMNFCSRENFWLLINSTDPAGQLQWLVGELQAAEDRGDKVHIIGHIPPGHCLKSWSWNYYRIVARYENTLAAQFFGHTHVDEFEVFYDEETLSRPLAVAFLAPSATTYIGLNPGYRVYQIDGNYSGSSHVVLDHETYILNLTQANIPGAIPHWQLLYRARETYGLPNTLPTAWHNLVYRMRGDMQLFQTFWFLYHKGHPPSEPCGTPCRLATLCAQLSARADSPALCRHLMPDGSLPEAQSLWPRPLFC
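Steps: dispense placental human ASM, pin compound, wait 10 min at room temperature, add HMU-PC0 substrate at 9 uM final, incubate 60 min at 37 °C, add stop solution raising pH to 10, read fluorescence.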
An asterisk follows results filed as active; i = inactive; ? = inconclusive; nt = no result given; ! = not active in a repeat; [ ] = remark or other dose. Unless noted, the call rests on the fitted dose curve; in most records, active means well fitted curve in the direction sought with a large enough effect; inconclusive means small, poorly fitted or top-dose-only effect, or another doubt; inactive means no such curve, though single readings can be large; an effect the other way counts as inactive or inconclusive.

SMILES	ClpP mod	LDHA block	Mito fusion yeast	IDH1 R132H inh	RGS4 inh	S-ASM inh
NC(=S)c1ccc[n+]([C@@H]2O[C@@H](COP(=O)([O-])OP(=O)(O)OC[C@H]3O[C@@H](n4cnc5c(N)ncnc54)[C@H](OP(=O)(O)O)[C@@H]3O)C(O)C2O)c1 (stereo partly drawn)	nt	nt	?	nt	27µM*	nt
O=C1CSC(c2cn(-c3ccccc3)nc2-c2cc3ccccc3oc2=O)N1Cc1ccccc1 (stereo not drawn)	28µM*	-1	29%	9%	-7%	51%
NS(=O)(=O)c1cccnc1Nc1cccc(C(F)(F)F)c1	-22%	-3	4%	5%	?	-3%
CNc1nc2c(C)cccn2c(=O)c1C=NCc1ccccc1	28%	-2	0%	1%	-12%[11.4 µM]	15%
O=C(CSc1ncnc2nc[nH]c12)Nc1cc(Cl)cc(Cl)c1	nt	-6	nt	nt	nt	nt
CCC(C)NC(=O)COC(=O)c1ccc(C)c(C)c1 (stereo not drawn)	nt	3	nt	nt	nt	nt
Cc1ccccc1Cn1ccc(NC(=O)CCSc2nc(-c3ccco3)cc(C(F)(F)F)n2)n1	28µM*	-2	-13%	1%	-3%	-7%
COc1ccc(-c2nc(C#N)c(NCC(c3cccs3)N3CCOCC3)o2)cc1 (stereo not drawn)	nt	9	nt	nt	nt	nt
Cc1cc(Cl)ccc1Oc1ncnc2oc(-c3ccccc3)cc12	25µM*	2	7%	3%	15%	10%
CCOC(=O)C1CCN(C(=O)Nc2ccc3nc(C)c(C)nc3c2)CC1	13µM*	2	-2%	-2%	-11%	195%
CN(Cc1cnc2nc(N)nc(N)c2n1)c1ccc(C(=O)NC(CCC(=O)O)C(=O)O)cc1 (stereo not drawn)	16µM*	13	nt	5%	6%	257%
Cc1nn(-c2ccccc2)c2sc(C(=O)NC3CCCCC3)cc12	?	2	2%	0%	12%	-7%
COC(=O)c1cc(C#N)c(Oc2ccccc2)nc1C	-3%	-9	nt	10%	-17%	-1%
CC(C)(C)C(=O)Nc1cc(S(=O)(=O)Nc2ccc(Cl)cc2)ccc1Cl	-2%	0	18µM*	4%	-2%	-8%
C/C(=N\NC(=O)COc1ccccc1)c1cccs1	25µM*	-4	-7%	0%	-2%	3%
O=C(COC(=O)CCCN1C(=O)c2cccc3cccc(c23)C1=O)Nc1cccc(C(F)(F)F)c1	28µM*	1	-7%	0%	-2%	-17%
COc1ccc(Br)cc1S(=O)(=O)Nc1cc(-c2cn3ccccc3n2)ccc1C	18µM*	-10	nt	40%	19%	nt
Nc1ccc(C(=O)Nc2ccc(OC(F)(F)C(F)F)c(NC(=O)c3ccc(N)cc3)c2)cc1	16µM*	-9	-4%	7%	-13%	-10%
Cc1cccc(Oc2ncnc3oc(-c4ccccc4)cc23)c1C	28µM*	-12	0%	4%	9%	-3%
NC(=O)CCN(C(=O)c1ccc(C(F)(F)F)cc1)c1ccc(F)cc1	nt	-7	nt	nt	nt	nt
CC(C)(C)c1ccc(/C=N/NC(=S)NCc2ccccc2)cc1	-2%	-3	-2%	-4%	1%	-2%
COC(=O)c1c(NC(=O)c2c(C)noc2C)sc2c1CCCCCC2	nt	nt	-5%	nt	nt	nt
CCC1OC2(C)OC(=N)C1(C#N)C(C#N)(C#N)C2c1ccccc1 (stereo not drawn)	22µM*	0	0%	2%	-21%	i
CCCCC(=O)N1CCN(CCNc2cc(=O)oc3ccccc23)CC1	nt	0	nt	nt	nt	nt
COCc1cc(=O)n2[nH]c(-c3ccccc3)cc2n1	25µM*	6	2%	9%	28%	1%
SMILES	ClpP mod	LDHA block	Mito fusion yeast	IDH1 R132H inh	RGS4 inh	S-ASM inh
CN1c2ccccc2-c2nc3ccccc3n2C1c1ccccn1 (stereo not drawn)	-1%	-4	-6%	6%	-14%	i
N#Cc1ccc(N2CCC(C(=O)Nc3cn[nH]c3)CC2)nc1	nt	9	nt	nt	nt	nt
Cc1ccc(-n2c(SCC(=O)O)nc3c(sc(=S)n3-c3ccc(C)c(C)c3)c2=O)cc1	0%	-4	-9%	5%	-20%	9%
OC(CN1CCC(Cc2ccc(F)cc2)CC1)c1ccc(Cl)cc1 (stereo not drawn)	nt	nt	2.9µM*	nt	4%[56.9 µM]	nt
CC1CN(C(=O)COC(=O)c2cnc(Cl)c(Cl)c2)CC(C)O1 (stereo not drawn)	32µM*	-12	nt	-10%	5%	0%
Cc1cccc2nc(-c3cccc(NC(=O)Cc4ccccc4)c3)cn12	28µM*	-7	?	1%	10%	-2%
Cc1ccc(-c2nc3ccccc3n3c(C)nnc23)cc1	nt	nt	5%	nt	nt	nt
O=C(NC1CCCCC1)C(c1ccccc1)N(Cc1ccco1)C(=O)c1csnn1 (stereo not drawn)	nt	-3	1%	-4%	-9%	3%
COc1cccc2sc(=NC(=O)CCS(=O)(=O)c3ccc(C)cc3)n(C)c12	3.2µM*	-9	-3%	-4%	8%	-4%
COc1ccc(NC(=O)C(c2ccc(OC)cc2)n2c(=O)c(-c3cc4ccccc4[nH]3)nc3ccccc32)cc1 (stereo not drawn)	19%	-2	nt	nt	nt	nt
O=C(Cc1ccc2c(c1)CCC2)Nc1ccccc1Cc1ccccc1	nt	1	nt	nt	nt	nt
Fc1ccc(N2CCN(Cc3ccccn3)CC2)cc1	-5%	-31*	-17%	0%	0%	-3%
O=C(CSc1n[nH]c(-c2ccc(S(=O)(=O)N3CCCCC3)cc2)n1)Nc1nccs1	28µM*	-5	1%	-5%	-17%	-3%
COc1cc(C(=O)N/N=C/c2ccc3c(c2)c2ccccc2n3C)ccc1O	28µM*	-7	5%	1%	20%	-10%
Cc1ccc(CN2CCN(Cc3c[nH]c4ccccc34)CC2)cc1	nt	7	nt	nt	nt	nt
O=S1(=O)CCN2C=C(Cl)C=C(Cl)C2=N1	1%	1	-8%	9%	-22%	225%
CCOC(=O)N1CCN(C(=O)c2cn(CCOC)c(=O)c3c2c2ccccc2n3C)CC1	14µM*	-3	0%	0%	-16%	18%
CCOc1ccccc1C1Nc2ccccc2-n2cc3c(=O)n(C)c(=O)n(C)c3c21 (stereo not drawn)	nt	12	nt	nt	nt	nt
N#Cc1c(N2CCN(C(=O)c3ccccc3)CC2)nc(-c2ccccc2)c2c1CCCC2	28µM*	-3	4%	4%	1%	161%
CCN(CC)C(=O)Oc1ccc2c(=O)c(-c3ccccc3)c(C(F)(F)F)oc2c1	nt	0	nt	nt	nt	nt
Cc1ccc(C)c(S(=O)(=O)c2nnn3c2nc(NCc2cccs2)c2sccc23)c1	28µM*	-1	nt	0%	-5%	nt
c1ccc(OCCNc2nc(NCC3CC3)nc3cc(-c4ccccc4)sc23)cc1	25µM*	-4	nt	nt	nt	nt
COCCOc1ccc(C(=O)/C=C/c2ccc(O)cc2)cc1OC	nt	-1	nt	nt	nt	nt
CCOc1nc(-c2ccccc2)ccc1-c1noc(COC)n1	35µM*	0	7%	5%	21%	0%
